Source: PubChem BioAssay (National Center for Advancing Translational Sciences (NCATS))
This is a sample that favours compounds with a hit; in the whole collection about 10% have one here.
GPT2 inhibitor – GPT2 alanine aminotransferase inhibition | Recombinant GPT2, coupled pyruvate oxidase/HRP Amplex Red fluorescence | Q8TD30 | Potency, µM (highest dose often 57.7 µM), inactives show at the top dose activity change, negative = inhibition, most hits filed as inhibitors | AID 1671188 | 0.25% of 100,000 active; note: nearly all actives have a fitted effect of over 60% in size
Target sequence (Q8TD30 whole entry, looked up): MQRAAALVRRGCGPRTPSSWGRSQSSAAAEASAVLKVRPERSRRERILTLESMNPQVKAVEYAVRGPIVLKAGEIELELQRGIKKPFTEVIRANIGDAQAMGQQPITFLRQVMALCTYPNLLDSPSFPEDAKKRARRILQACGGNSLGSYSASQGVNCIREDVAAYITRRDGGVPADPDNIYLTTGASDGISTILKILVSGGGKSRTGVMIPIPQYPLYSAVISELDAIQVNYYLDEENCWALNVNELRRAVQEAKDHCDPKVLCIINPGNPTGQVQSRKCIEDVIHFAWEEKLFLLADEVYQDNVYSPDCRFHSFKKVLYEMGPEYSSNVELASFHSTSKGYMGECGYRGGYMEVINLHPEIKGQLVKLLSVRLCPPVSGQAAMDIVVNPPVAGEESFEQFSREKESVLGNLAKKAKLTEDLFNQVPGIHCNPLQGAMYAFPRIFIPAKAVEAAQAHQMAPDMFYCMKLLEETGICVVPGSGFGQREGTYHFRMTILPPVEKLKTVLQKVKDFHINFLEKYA
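Fluorescence of coupled pyruvate oxidase/HRP/Amplex Red system (50uM Amplex, 30 min, dark) reports pyruvate formed by GPT2. Enzyme reaction: 10ng/uL GPT2, 2mM L-alanine, 250uM a-KG, 30 min room temperature, pH 7.5; 50uM AOA control.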
NIH3T3 tox – kills NIH 3T3 cells | NIH 3T3 viability, CellTiter-Glo ATP luminescence, 48-72 h | Potency, µM (highest dose often 96.7 µM), inactives show at the top dose activity change, negative = cytotoxicity, hits mostly inhibitors | 4.3% of 94,000 active | AID 1345082; note: nearly all actives have a fitted effect of over 55% in size
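Cytotoxicity is measured as loss of cellular ATP: NIH 3T3 cells (400/well) are exposed to compound for 48 or 72 hr at 37 °C, then CellTiter-Glo luminescence is imaged after 10 min at room temperature.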
HEK293 tox – kills HEK 293 cells. HEK 293 viability, ATP luminescence (CellTiter-Glo), 48-72 h. Potency, µM (doses to about 115 µM), for inactives: at the highest dose activity change, negative = cytotoxicity, hits mostly inhibitors. 6.6% of 94,000 active; note: nearly all actives have a fitted effect of over 60% in size
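CellTiter-Glo luminescence (cellular ATP) was read after 48 or 72 hr of compound exposure at 37 degree Celsius. Cells were HEK 293 plated at 250 cells/well.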
NPR1 antag – human Npr1 receptor antagonism | 1.6% of 76,000 active | Potency, µM (titrated, usually from 46.3 µM), for inactives: at the highest dose activity change, negative = inhibition, usual class: inhibitors | AID 1347048 | HEK293 hNpr1 GloSensor cGMP, ANP-stimulated luminescence; calls by dose curve; note: nearly all actives have a fitted effect of over 60% in size
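Compound pre-incubated 30 min at room temperature on GloSensor-loaded HEK293 cells stably carrying hNpr1 and the pGS-40F cGMP biosensor. Stimulation uses hNppA at 0.1 nM final; luminescence is taken at baseline and 20 min post-agonist.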
Luciferase inh – Photinus pyralis luciferase inhibition. P08659. Potency, µM (titrated, usually from 115 µM), actives largely listed as inhibitors. 2.5% of 76,000 active. AID 1347043. purified P. pyralis luciferase, luminescence, biochemical; note: nearly all actives have a fitted effect of over 65% in size
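Purified P. pyralis luciferase (10nM final) in 50mM Tris acetate pH 7.5, 10mM Mg acetate, 0.01% Tween-20, 0.05% BSA with 10uM D-luciferin and 10uM ATP. Compounds titrated qHTS. Luminescence imaged on CCD.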
An asterisk follows results filed as active; i = inactive; u = inconclusive; x = no result shown; [ ] = another dose, or the depositor's remark. Unless noted, calls come from the whole dose curve; as a rule, active = well fitted curve in the direction sought with a large enough effect; inconclusive = small, poorly fitted or top-dose-only effect, or another doubt; inactive = no such curve, though single readings can be large; an effect the other way counts as inactive or inconclusive. % is set by controls: 0 for no effect and ±100 for the full control effect; potency is the fitted concentration of half-maximal effect.

SMILES | GPT2 inhibitor | NIH3T3 tox | HEK293 tox | NPR1 antag | Luciferase inh
O=C(NCCNC(=O)c1ccc(-c2cccc(C(F)(F)F)c2)cc1)c1ccncc1 | x | u | 40µM* | x | x
CCCCC1CCN(CCCC(=O)c2ccccc2C)CC1 | 1% | x | x | x | x
CN(CCc1ccccc1)C(=O)c1cc(-c2ccc[nH]2)n[nH]1 | -3% | -29% | -17% | 15% | i
CC(C)CNC(=O)c1cc(C2CC2)nc2c1c(C1CCCN1)nn2-c1ccccc1 (stereo unspecified) | 0% | 18µM* | 22µM* | x | x
O=C(c1ccccc1)N1CCCC(C(=O)N2CCCC2c2nc3ccncc3[nH]2)C1 (stereo unspecified) | i | -6% | -2% | x | x
CCN(C(=O)c1cc(-c2ccccc2C(F)(F)F)nc2c1cnn2C)c1ccccc1 | x | u | 25µM* | x | x
COc1ccc(C(=O)N[C@@H]2CCC[C@@H]2C(=O)NCc2ccc(C)o2)cc1 | -2% | u | u | 2% | i
COc1ccc(C(=O)N2CCN3C(=O)c4cc(-c5ccc(Cl)cc5)ccc4NC(=O)[C@@H]3C2)cc1 | 0% | 28µM* | 32µM* | -24% | i
COc1ccc(C(=O)N2CCCC(n3cc(-c4noc(C)n4)nn3)C2)cc1 (stereo unspecified) | i | u | -10% | -2% | i
Cn1nccc1C(=O)N1CCCC(c2noc(COc3ccccc3F)n2)C1 (stereo unspecified) | 3% | -10% | -13% | 1% | i
O=C1NCCCCCCN(Cc2ccc(F)c(F)c2)[C@H]2CCC[C@@H]12 | i | u | u | -3% | i
Cn1cc(-c2cccc(CO)c2)c2nc(COc3ccc(Cl)cc3)cn2c1=O | 1%[88.5 µM] | u | 63µM* | -22%[70.6 µM] | u
COc1ccccc1C(=O)NC1CCCc2c1[nH]c1c(Cl)cccc21 (stereo unspecified) | i | u | u | 5% | i
CCO[C@H]1CN(C(=O)c2ccc(NS(=O)(=O)CC)cc2)C[C@@H]1O | -1%[11.5 µM] | -3% | 0% | -1% | i
CN1c2cc(C(=O)Nc3ccc4c(c3)OCCO4)ccc2C(=O)N2CCCCCC21 (stereo unspecified) | -3% | u | u | -6% | 13µM*
CCc1cccc2c(C(CC(=O)N3CCCC3)c3ccc(Cl)c(Cl)c3)c[nH]c12 (stereo unspecified) | i | u | 40µM* | 5% | i
CN(Cc1ccc(F)cc1)C(=O)Nc1ccc(Cl)cc1 | -3%[88.5 µM] | u | 89µM* | -28%[70.6 µM] | u
O=C1N(Cc2ccc(F)c(F)c2)CCCC12CCN(c1nc3ccccc3o1)C2 (stereo unspecified) | i | 40µM* | u | -13% | 40µM*
CC1=C[C@@H](CNCc2ccccn2)[C@H](C(C)C)C[C@H]1Cc1nnc(-c2ccc(N(C)C)cc2)o1 | i | u | 11µM* | -28% | i
COCc1nc(CCNC(=O)c2ccc(OC)cc2)no1 | i | i | 19% | 5% | i
O=C(Nc1cccnc1)[C@@H]1C[C@@H](c2ccc(F)cc2)N(CCOc2ccccc2)C1 | -9%[88.5 µM] | 89µM* | u | u | i
O=C(c1ccccc1)N1CCC(n2cc(-c3nc(-c4ccccc4)no3)nn2)CC1 | i | 40µM* | u | 0% | i
Cc1noc(C)c1S(=O)(=O)N1CCOC[C@H](Oc2ccc(C(F)(F)F)cc2)C1 | -9%[88.5 µM] | u | 63µM* | -21%[70.6 µM] | i
Cc1nn(-c2ccccc2)c2c1C(C1CC1)N(C1CCN(C(=O)c3ccc(F)cc3)C1)C2=O (stereo unspecified) | x | u | 35µM* | x | x
O=C(NCC(F)(F)F)c1cc(C2CC2)nc2c1c(C1CCCN1)nn2-c1ccccc1 (stereo unspecified) | i | 22µM* | u | x | x
O=C(Nc1cc(-c2ccncc2)nn1-c1ccccc1)c1ccc(Cl)nc1 | -2% | u | u | x | x
